In the library only some 2.6% were active in any assay of this set; here they are far more common.
NTMT1 inh = NTMT1 methyltransferase inhibition | Q9BV86 | NTMT1 MTase-Glo SAH luminescence, purified enzyme | Potency, µM (doses to about 114 µM), for inactives: top-dose activity change, negative = inhibition, actives largely listed as inhibitors | 2.5% of 59,000 active | AID 1645870;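 note: potency is the fitted concentration of half-maximal effect; plate controls were DMSO vehicle for no effect and no enzyme for full effect; nearly all actives have a fitted effect of over 65% in size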
Target sequence (Q9BV86 whole entry, looked up): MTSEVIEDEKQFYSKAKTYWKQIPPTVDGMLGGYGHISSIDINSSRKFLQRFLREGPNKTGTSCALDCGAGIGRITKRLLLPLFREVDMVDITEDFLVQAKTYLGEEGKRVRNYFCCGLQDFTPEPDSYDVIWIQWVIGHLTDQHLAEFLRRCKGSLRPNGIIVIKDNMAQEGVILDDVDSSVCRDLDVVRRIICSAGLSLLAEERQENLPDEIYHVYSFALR
HTT promoter inh = inhibitors of huntingtin promoter activity | 0.93% of 48,000 active | HEK293 HTT promoter firefly luciferase reporter, 24 h | AID 1508623 | Potency, µM (doses to about 57.5 µM), for inactives: top-dose activity change, negative = inhibition, hits mostly inhibitors; note: potency is the fitted concentration of half-maximal effect; nearly all actives have a fitted effect of over 50% in size
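HEK293 Fluc reporter, 2,500 cells/well, 24 h pre-culture; cpds up to 57.5 uM final, 24 h 37 degrees C; Dual-Glo, 10 min RT; normalized vehicle = 0%, zero RLU = -100%.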
FH mod = Identification of activators of human fumarate hydratase by quantitative high-throughput screening | Fumarate hydratase, mitochondrial (Homo sapiens), P07954 | FH coupled MDH/diaphorase resazurin fluorescence, 15 min | Potency, µM (titrated, usually from 79.9 µM), inactives show at the highest dose activity change, negative = inhibition, most hits filed as inhibitors | 0.22% of 54,000 active | AID 1347055, 2019; note: potency is the fitted concentration of half-maximal effect; % is set by controls: 0 for no effect and ±100 for the full control effect; the screen sought activators but most active calls are inhibition curves; nearly all actives have a fitted effect of over 45% in size
HTT-AS promoter = activates huntingtin-antisense promoter activity; HEK293 HTT-AS promoter firefly luciferase reporter, 24 h; response scale: percent change from vehicle, -100% = no light; Potency, µM (doses to about 57.5 µM), inactives show top-dose activity change, positive = activation, actives largely listed as activators; 0.24% of 48,000 active; AID 1508624; note: potency is the fitted concentration of half-maximal effect; nearly all actives have a fitted effect of over 55% in size
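HEK293 cells carrying firefly luciferase reporters were seeded at 2,500 per well in Opti-MEM and cultured for 24 h. They were then treated with compounds at up to 57.5 uM final for 24 h at 37 degrees C before Dual-Glo luminescence readout.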
DYRK1A inh-1 = human DYRK1A kinase inhibition by ATP depletion readout; 80% of 100 active; Potency, µM (top dose mostly 76.9 µM), inactives show top-dose activity change, negative = inhibition, usual class: inhibitors; shares compounds with NTMT1 inh; recombinant DYRK1A, Kinase-Glo ATP depletion luminescence
CLK4 inh = CLK4 kinase inhibition, SAR round 2; 100% of 65 active; Potency, µM, hits mostly inhibitors; shares compounds with NTMT1 inh; Reaction Biology kinase assay, 10 uM ATP; AID 504421; calls by dose curve
DYRK1A inh-2 = inhibitors of human DYRK1A kinase | shares compounds with NTMT1 inh | Reaction Biology kinase assay, 10 uM ATP | Potency, µM, usual class: inhibitors | 90% of 65 active | AID 504424;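 active = compounds that showed inhibition of Dyrk1a and received a fitted potency; inactive = compounds that showed no inhibition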
CLK2 inh = CLK2 kinase inhibition; shares compounds with NTMT1 inh; Reaction Biology kinase assay, 10 uM ATP; Potency, µM, most hits filed as inhibitors; 90% of 65 active; AID 504427;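 active = compound that inhibits Clk2 kinase in the dose series, with an IC50 potency reported; inactive = no inhibition seen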
CLK3 RBC = blocks human CLK3 kinase activity. shares compounds with NTMT1 inh. recombinant CLK3 kinase assay, 10 uM ATP. Potency, µM, hits mostly inhibitors. 40% of 65 active. AID 504428;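 active = compounds that inhibited Clk3 enough in the ten-dose series to give a half-maximal potency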
DYRK1B RBC = DYRK1B kinase inhibition | shares compounds with NTMT1 inh | Recombinant Dyrk1b kinase assay, 10 uM ATP | Potency, µM, most hits filed as inhibitors | 80% of 65 active;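 active = compounds whose dose response shows an inhibitor phenotype against the kinase Dyrk1b; inactive = compounds showing no inhibitor phenotype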
CLK1 inh = blocks human CLK1 kinase activity. shares compounds with NTMT1 inh. recombinant Clk1 kinase assay, 10 uM ATP. Potency, µM, usual class: inhibitors. 90% of 65 active. AID 504430;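 active = compounds that block the splicing kinase Clk1 enough to give a fitted half-inhibition concentration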
NNMT inh = human NNMT inhibition, NTMT1 counter-screen; shares compounds with NTMT1 inh; NNMT MTase-Glo luminescence, SAH detection; Potency, µM (top dose mostly 57.1 µM), for inactives: at the highest dose activity, negative = inhibition, actives largely listed as inhibitors; 10% of 120 active; AID 1645878
Target sequence (P40261 whole entry, looked up): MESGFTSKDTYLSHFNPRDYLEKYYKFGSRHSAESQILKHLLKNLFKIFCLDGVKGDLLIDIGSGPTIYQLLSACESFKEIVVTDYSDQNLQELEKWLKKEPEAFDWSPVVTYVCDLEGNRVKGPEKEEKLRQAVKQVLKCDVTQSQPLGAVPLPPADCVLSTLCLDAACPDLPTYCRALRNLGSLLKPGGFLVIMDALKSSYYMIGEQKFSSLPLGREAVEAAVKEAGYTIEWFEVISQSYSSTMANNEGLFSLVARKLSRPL
An asterisk follows results filed as active; i = inactive; ? = inconclusive; . = no result shown; ! = repeats disagree; [ ] = dose if it differs, or a comment. Unless noted, calls come from the whole dose curve; as a rule, active = well fitted curve in the direction sought with a large enough effect; inconclusive = small, poorly fitted or top-dose-only effect, or another doubt; inactive = no such curve, though single readings can be large; an effect the other way counts as inactive or inconclusive.

SMILES | NTMT1 inh | HTT promoter inh | FH mod | HTT-AS promoter | DYRK1A inh-1 | others
C/C=C/C=C/C=C/C(=O)O[C@@H]1C=C2COC(=O)[C@]2(O)[C@@]2(C)CCCC(C)(C)[C@H]12 | -14.8%[29.8 µM] | . | -10.6%[53.3 µM] | . | . | NNMT inh=-12.3%[28.6 µM]
c1c[nH]c(CNc2ncnc3ccc(-c4ccc5c(c4)OCO5)cc23)n1 | -11.7% | . | . | . | 0.367µM* | CLK4 inh=0.034*;DYRK1A inh-2=0.155µM*;CLK2 inh=3.59µM*;CLK3 RBC=15µM*;DYRK1B RBC=1.12µM*;CLK1 inh=0.191µM*
COc1ccc2[nH]c(C(=O)N3CCC(CC(C)(C)O)CC3)cc2c1 | 20.0% | . | . | . | .
Cc1ccc(OCCn2c(CCNC(=O)c3cccc(Br)c3)nc3ccccc32)cc1 | 4.6% | . | . | . | .
Oc1ccc(CNc2ccccn2)c2cccnc12 | 9.2% | . | . | . | .
Cc1occc1CNc1ncnc2ccc(-c3ccc4c(c3)OCO4)cc12 | ? | . | . | . | 0.0923µM* | CLK4 inh=0.047*;DYRK1A inh-2=0.057µM*;CLK2 inh=2.73µM*;CLK3 RBC=6.45µM*;DYRK1B RBC=0.431µM*;CLK1 inh=0.086µM*
Cc1ccc(CNc2ncnc3ccc(-c4ccc5c(c4)OCO5)cc23)s1 | -0.1%[57.5 µM] | . | . | . | 0.519µM* | CLK4 inh=0.117*;DYRK1A inh-2=1.16µM*;CLK2 inh=15µM*;CLK3 RBC=i;DYRK1B RBC=15µM*;CLK1 inh=0.888µM*
Cc1ccsc1CNc1ncnc2ccc(-c3ccc4c(c3)OCO4)cc12 | -12.3% | . | . | . | 0.0823µM* | CLK4 inh=0.035*;DYRK1A inh-2=0.035µM*;CLK2 inh=2.16µM*;CLK3 RBC=6.55µM*;DYRK1B RBC=0.506µM*;CLK1 inh=0.069µM*
c1nc(OCc2cnc[nH]2)c2cc(-c3ccc4c(c3)OCO4)ccc2n1 | -10.1% | . | . | . | 8.23µM*
COc1ccc(-c2ccc3ncc4c(c3c2)n(-c2ccc(N3CCNCC3)c(C(F)(F)F)c2)c(=O)n4C)cn1 | 15.8µM*! | ? | ? | -93.5% | . | NNMT inh=-18.1%
C/C1=C\[C@H]2OC(=O)[C@@H](C)[C@@H]2CC/C(C(=O)O)=C/CC1 | 3.3%[57.5 µM] | . | 1.7% | . | .
Cc1cc(-c2cnc(N)c3c(-c4ccc5scnc5c4)csc23)n(C)n1 | ? | . | -9.1% | . | .
CC(C)c1cc(CNc2nc(Nc3cc(C4CC4)[nH]n3)cc(N3CCN(C)CC3)n2)on1 | ? | . | 2.5% | . | . | NNMT inh=-16.4%
O=C(Nc1cc2cc[nH]c2cn1)c1ccccc1 | 21.5µM*! | 20.7% | -2.1% | ? | . | NNMT inh=14.1µM*
c1nc(NCc2ccoc2)c2cc(-c3ccc4c(c3)OCO4)ccc2n1 | ? | . | . | . | 0.0923µM* | CLK4 inh=0.038*;DYRK1A inh-2=0.126µM*;CLK2 inh=0.877µM*;CLK3 RBC=4.65µM*;DYRK1B RBC=0.938µM*;CLK1 inh=0.111µM*
CCOC(=O)C1=C(C)NC(C)=C(C(=O)OC)C1c1cccc([N+](=O)[O-])c1 (configuration not stated) | -2.7%[57.5 µM] | -13.5% | -27.8%[53.3 µM] | -22.6% | .
O=C1[C@H](O[C@@H]2O[C@H](CO)[C@@H](O)[C@H](O)[C@H]2O)Oc2ccccc2N1O | 9.6%[29.8 µM] | . | 2.5%[53.3 µM] | . | .
CC(C)c1ccccc1-c1nc(NCc2ccc(-c3cccnc3)cc2)c2[nH]cnc2n1 | 11.0% | . | . | . | .
c1csc(CNc2ncnc3ccc(-c4ccoc4)cc23)c1 | ? | . | . | . | 1.46µM*
CN[C@@H]1[C@H](O[C@H]2[C@H](O[C@@H]3[C@@H](O)[C@H](O)[C@@H](N=C(N)N)[C@H](O)[C@H]3N=C(N)N)O[C@@H](C)[C@]2(O)CO)O[C@@H](CO)[C@H](O)[C@H]1O | 7.3%[57.5 µM] | . | 0.3% | . | .
COc1cc(F)c(F)c(Nc2ccc(I)cc2F)c1NS(=O)(=O)C1(CC(O)CO)CC1 (configuration not stated) | -25.3%[57.5 µM] | . | -23.7% | . | .
N#Cc1cccnc1N1CCN(C(=O)c2cccc(Cc3n[nH]c(=O)c4ccccc34)c2)CC1 | -1.9% | . | . | . | .

Source: PubChem
